Source: PubChem BioAssay AID1259415 (National Center for Advancing Translational Sciences (NCATS), 2018)
Values joined by “and” are separate entries in the source; they are usually repeats but may differ in a detail not shown here. Equal values may be shown once. Out of some 410,000 compounds screened, about 18,000 (4.4%) were called active. Another 7% or so got no clear call; they are omitted. Many of the other results were omitted from the sample, so actives are more common in it than they were. Unmarked numbers belong to inactive results. Cut-off read from the data, not from the text of the source: active = activity change below about -60%; inconclusive = no clear call, values can overlap the other calls; inactive = above about -39%.

assay: qHTS Assay for inhibitors of the human cytomegalovirus (HCMV); settings: HFF cells, HCMV-luciferase reporter, 72 h; at 57.5 µM; active compounds read low
From the text: NCGC Assay Overview: Infection with human cytomegalovirus (HCMV) continues to pose significant threats for pregnant women and immunocompromised hosts. HCMV causes serious morbidity and mortality in transplant recipients, and congenital HCMV is the leading infectious cause of mental retardation and deafness in children. In the 1990s, the annual costs associated with the disease burden of congenital CMV were estimated at around $2 billion. A HCMV vaccine is not available yet and HCMV therapies result in intolerable side effects and emergence of drug resistant viruses. […] Towards this goal we have developed and characterized a luciferase HCMV reporter that was initially used in 96 well plates and then optimized to 1536-well plates for utilization in screening of the MLSMR collection, the NGCG diversity collection and the NCGC Pharmaceutical Collection of approved and investigational drugs.
NCGC Assay Protocol Summary:
This is a cell-based assay for HCMV inhibition in HFFs cells. The screening used 2 compound doses and the HCMV-luciferase at MOI of 1 PFU/cell. Cells were treated and infected with HCMV. At 72 h post infection cell lysates were collected and luciferase activity was determined using the Glomax-Multi + Detection System (Promega, Madison, WI). Data were normalized to the controls for basal activity (buffer only) and known HCMV inhibitors Salinmoycin.
1536-well assay protocol for the assay:
(1) Add 3 ul CMV/HFF cell culture. 1000 cells/well in DMEM nirmal media.
(2) Incubate 16 hr at 37C.
(3) Add 23 nl control compound, 10uM of Salinomycin.
(4) Add 23 nl compounds in DMSO solution.
(5) Add 3 ul CMV suspension. Final 1 puf/ul, Virus stock 2000pfu/ul
(6) Incubate 72 hrs at 37C.
(7) Add 4 ul OneGlo Luc Reagent.
(8) Incubate 5 min at room temperature.
% is set by controls: 0 for no effect and ±100 for the full control effect.

Compound | activity change, negative = inhibition
Cc1ccc(O)c(NC(=O)c2cc(-c3ccco3)on2)c1 | -60.7% (active)
Cc1n[nH]c(=O)nc1N/N=C/c1cccs1 | 11.4%
CCn1c(CSc2nc(C)cc(C)n2)nnc1SCC(N)=O | -18.8%
CCCCn1nc2ccccc2c1OCC | -7.88%
CC(C)C[C@H]1CN([C@@H](CC(C)C)CN2CCC[C@@H]2CN2C(=O)C(=O)NC[C@@H]2Cc2ccccc2)C(=O)C(=O)N1CCc1ccccc1 | -63.2% (active)
C[C@H]1CN([C@@H](C)CO)C(=O)CCCn2nncc2CO[C@@H]1CN(C)C(=O)Nc1ccc(N2CCN(C)CC2)cc1 | -20.2%
Cc1cccc(-n2c(=O)c3c(c4cc(C)ccc4n3C)n(CC(=O)Nc3ccccc3Cl)c2=O)c1 | -1.31%
COc1cc(OC)cc(-c2nc3nc(C)c(CCC(=O)Nc4ccc(C)cc4)c(C)n3n2)c1 | 22.9%
Cc1ccc(CCNC(=O)C2CCN(c3nnc(-n4cccc4CNc4ccc(C)cc4)s3)CC2)cc1 | -72.7% (active)
COc1cc(OC)cc(C(=O)Nc2ccc3nc(Nc4cccc(C(F)(F)F)c4)cc(C)c3c2)c1 | -92.6% (active)
CN1CCN(C(CNC(=O)c2ccccc2F)c2ccc3c(c2)OCO3)CC1 (stereo not given) | 12.6%
CCOC(=O)N1CCN(C(c2ccnc3ccccc23)c2nnnn2-c2c(C)cccc2C)CC1 (stereo not given) | -0.353%
CCN(CC)c1cc(NC2CCCCC2)c2c3c(onc13)-c1ccccc1C2=O | -25.5%
O=c1c2ccccc2c(-c2ccccc2)nn1-c1ccccn1 | -24.2%
CN(c1cccc(NC(=O)Nc2ccc(Cl)cc2)c1)S(C)(=O)=O | -81.1% (active)
CCOc1cccc(CNC(=O)c2ccc(N3CCCC3)c(NC(=O)Nc3ccccc3CC)c2)c1 | -10.9%
CCC1Oc2ccc(Cl)cc2N(CC(=O)O)C1=O (stereo not given) | -13.4%
CN(C)c1ccc(NC(=O)CSc2nc(-c3ccco3)cc(C(F)(F)F)n2)cc1 | 13.1%
CC1CCCN1CCC(C(N)=O)(c1ccccc1)c1ccccc1 (stereo not given) | -15%
Cc1cc(C)cc(NC(=O)CCCc2nc(-c3ccccc3Cl)no2)c1 | -10.6%
CCn1c(=O)c(=O)n(CC)c2cc(N3CCCCC3)c(NC(=O)c3ccc(Cl)cc3)cc21 | -11.3%
Cc1nn2c(=O)cc(COC(=O)c3ccccc3NC(=O)COc3ccccc3C)nc2s1 | 31.1%

Compound | activity change, negative = inhibition
O=C(CC1(O)C(=O)N(CN2CCOCC2)c2ccccc21)c1ccccc1 (stereo not given) | 23.8%
S=C(NCC1CCCO1)N1CCN(c2ccc(Cl)c(Cl)c2)CC1 (stereo not given) | -86.4% (active)
Cc1ccccc1OCCC(=O)OCC(=O)NC(C)c1ccccc1 (stereo not given) | 145%
CCN(CC)S(=O)(=O)c1ccc2c(c1)nc(CN(C)C(=O)Nc1ccc(Cl)cc1)n2C | 9.69%
C[C@H]1CN([C@@H](C)CO)C(=O)CCCn2cc(nn2)CO[C@@H]1CN(C)S(=O)(=O)c1ccccc1C#N | -5.79%
COc1ccccc1-c1cc2nc(C)c(CCC(=O)NC3CCCCC3)c(C)n2n1 | -7.07%
O=c1c2ccccc2[nH]c(=S)n1-c1cccc(Cl)c1 | -21.9%
CCOc1ccc(CCN2C(=O)C(=O)N([C@@H](CC(C)C)CN3CCC[C@H]3CN3C(=O)C(=O)NC[C@@H]3Cc3ccccc3)C[C@@H]2CC(C)C)cc1 | -7.85%
Cc1[nH]n(-c2cccc(Cl)c2)c(=O)c1-c1ccc(Cl)cc1 | -66.9% (active)
Cc1ccc2c(c1)N(CC(=O)N1CCCC(C)C1)C(=O)CO2 (stereo not given) | -22.2%
Cc1cccc(-n2ccnc2SCC(=O)Nc2cccc3ccccc23)c1C | -0.357%
COc1cc(C2OC(c3cc(OC)c(OC)c(OC)c3)C(C)C2C)cc(OC)c1OC (stereo not given) | 54.8%
COc1cc(Nc2nc(-c3ccc(OC)c(OC)c3)nc3ccccc23)cc(OC)c1 | -33.1%
COC(=O)c1cccc(C(=O)N2CCCC(Nc3ccc4c(c3)OCCO4)C2)c1 (stereo not given) | -15.6%
CC(C)(C)c1cc[n+](-c2[nH]c(=O)sc2/C=N/N=C(\[O-])c2ccccc2)cc1 | -35.8%
COc1cc(NC(=O)c2cncc(-c3ccc(C#N)cc3)c2)cc(C(=O)Nc2cccc(C(F)(F)F)c2)c1 | -78.9% (active) and -65.8% (active)
COc1ccc2c(c1)C(=C(C#N)C#N)C(=O)N2CCc1ccccc1 | 32.5%
CNS(=O)(=O)c1ccc(NC(=O)Nc2ccc3c(c2)OCO3)cc1 | 61.9%
O=C(NCc1ccccc1)c1ccc2c(c1)nc1n2CCCCC1 | 27.3%
CC(=O)c1ccc(S(=O)(=O)N2CCN(c3nc4c(C)c(C)ccc4cc3C#N)CC2)cc1 | -87.3% (active)
Cc1cc(F)ccc1NS(=O)(=O)c1ccc(-n2cccn2)cc1 | -27.3%
COc1ccc(CNC(=O)c2c[nH]c3c(OC)cc(OC)cc3c2=O)cc1 | -39%

Compound | activity change, negative = inhibition
O=C(OCCN1CCOCC1)C1(c2ccccc2)CCCC1 | -35.5%
Cc1c(NC(=O)CN2C(=O)C(=O)N(Cc3ccccc3)C2=O)c(=O)n(-c2ccccc2)n1C | -22.2%
Cc1cccc(-n2ncc(Cl)c(Cl)c2=O)c1 | -104% (active)
Cn1cc(/C=C/c2nc3ccccc3c(=O)n2-c2ccccc2)c2ccccc21 | 31.9%
Cc1ccc(S(=O)(=O)N2CCc3cc(C(=O)Nc4ccc(Cl)cc4C)ccc32)cc1 | 0.154%
CCCN(CCC)CCCNC(=O)CNC(=O)c1nn(-c2ccc(OC)cc2)c(=O)c2ccccc12 | -0.192%
Cc1ccc(C)c2sc(NC(=O)c3ccc(S(=O)(=O)N4CCCC4)cc3)nc12 | 37.4%
Cc1cc(OC(C)C(=O)Nc2sc3c(c2C(N)=O)CCCC3)ccc1Cl (stereo not given) | -5.13%
C#Cc1cc(N2CCN(C(=O)c3ccoc3)CC2)n2nc(-c3cccc(Cl)c3)cc2n1 | -102% (active)
Cc1c(CNC2CCCCC2)c(C(=O)O)c(C)n1Cc1cccc(Cl)c1 | -85.4% (active)
CCCOc1ccc(C2c3c(-c4ccccc4O)n[nH]c3C(=O)N2Cc2cccnc2)cc1 (stereo not given) | 8.52%
CCN(C(=O)COC(=O)Cc1c(F)cccc1Cl)c1c(N)n(Cc2ccccc2)c(=O)[nH]c1=O | 2.58%
CCOC(=O)c1c(C)oc2nc(C)nc(N3CCN(c4ccc(OC)cc4)CC3)c12 | -14.4%
Cc1ccsc1C(=O)OCC(=O)c1cc(C)n(CC2CCCO2)c1C (stereo not given) | -75.9% (active)
C=CCn1c(O)c(/C=N/N2CCOCC2)c(=O)[nH]c1=S | -8.35%
CC(C)c1ccc(CN2C(=O)C(n3ccc4ccccc43)c3cccc(F)c32)cc1 (stereo not given) | -19.8%
O=c1c2ccccc2nc(-c2ccccc2)n1-c1ccccn1 | -62.3% (active)
C[C@H](CO)N1C[C@H](C)[C@H](CN(C)C(=O)c2ccncc2)OCc2ccccc2-c2c(n(C)c3ccccc23)C1=O | -0.378%
Cc1c(NS(=O)(=O)c2ccc(Cl)cc2)c(=O)n(-c2ccccc2)n1C | 8.64%
Cc1ccccc1CNC(=O)CCCn1nc(C)c2sc3ccccc3c2c1=O | 14.7%
CC1CCN(C(=O)c2ccc(S(=O)(=O)Cc3cc(F)ccc3F)c([N+](=O)[O-])c2)CC1 | -83.1% (active)
CC(=O)c1ccc(N2CCN(S(=O)(=O)c3ccc4c(c3)CC(=O)N4C)CC2)cc1 | -36.7%

Compound | activity change, negative = inhibition
COc1ccc([N+](=O)[O-])cc1NCC(=O)c1ccc(C)cc1 | 23.3%
COc1ccc(NC(=O)CN2CCCN(Cc3ccccc3)S2(=O)=O)cc1 | 0%
C[C@@H]1CN([C@@H](C)CO)C(=O)CCCn2nncc2CO[C@H]1CN(C)C(=O)Nc1ccc(C(F)(F)F)cc1 | 8.54%
O=C1COCc2cc(-c3cccc(F)c3)ccc2N1CCN1CCOCC1 | -29.7%
COC(=O)/C(=C\Nc1ccccc1)NC(=O)c1ccc(Cl)cc1Cl | -5.36%
C=CCN1C(=O)C(O)(CC(=O)c2ccccn2)c2ccccc21 (stereo not given) | 51.3%
COc1ccc(NS(=O)(=O)c2cc(NC(=O)CC(=O)c3ccc([N+](=O)[O-])cc3)ccc2C)cc1 | -28.9%
Cn1c(C(=O)N2CCC(C(=O)N3CCN(c4ccccc4)CC3)CC2)cc2sccc21 | -22.9%
COc1ccccc1Nc1nc(N)nc(CSC(=S)N2CCOCC2)n1 | 37.2%
CCOc1ccc(S(=O)(=O)N(CC(=O)NCCSCc2ccc(C)cc2)c2ccccc2)cc1 | 21.6%
COc1ccc(Cn2c(=O)n(-c3ccccc3C)c(=O)c3c4c(sc32)CN(C(C)=O)CC4)cc1 | 3.89%
CC(C)CN1Cc2cc(N3CCCCC3)ccc2-n2nncc2C1 | 10.2%
CC(C)(C)C(=O)CCN1C(=O)C2(OCCO2)c2ccccc21 | 1.52%
CCOc1ccc(CNC(=O)C2CCN(c3nnc(-n4cccc4CNc4ccc(C)cc4)s3)CC2)cc1OC | -18.2%
COC(=O)CC(=O)N1CCN(c2ccc(Cl)c(Cl)c2)CC1 | -31.5%
Cc1cccc2cc3c(N)c(C(=O)N4CCCc5ccccc54)sc3nc12 | -66.1% (active)
CC(=O)c1ccc(NC(=O)CCc2nc(-c3ccc(C)cc3)no2)cc1 | 2.06%
CC1CC(C)CN(S(=O)(=O)c2ccc(C(=O)NN3CCOCC3)cc2)C1 (stereo not given) | -27.9%
Cc1cc(C)nc(S/C=C/C(=O)c2ccccc2)n1 | -90.7% (active)
